Sampled rows, rich in hits. Any-hit rate of the full collection: about 5.2%.
TrxR1 substrate = substrates of rat thioredoxin reductase 1. O89049. purified TrxR1 substrate turnover, NADPH consumption readout. Potency, µM (series often up to 114 µM), inactives show at the top dose activity change, negative = substrate turnover. 390,000 tested, 0.01% active. AID 588456; note: nearly all actives have a fitted effect of over 50% in size
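Rat TrxR1, dispensed at 90 nM, was prereduced with 400 uM NADPH (final) for 5 min at ~22 deg C, then incubated with compound 15 min before 400 uM selenite. A first-read NADPH fluorescence drop versus no-compound background flagged substrates.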
Sfp inh = inhibitors of Bacillus subtilis Sfp phosphopantetheinyl transferase | Q9F4F7 | Biochemical Sfp PPTase activity, qHTS | Potency, µM, for inactives: largest response in the series, negative = inhibition, usual class: inhibitors | 310,000 tested, 3.5% active | AID 1490;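 note: the enzyme is Sfp with the accession as filed and its product quenches rhodamine fluorescence; 0% = enzyme reaction without inhibitor and -100% = no enzyme wells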
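Fluorescence-quenching assay with 15 nM Sfp, 5 uM rhodamine-CoA and 12.5 uM BHQ-2-labelled ybbR peptide in pH 7.6 Hepes/MgCl2 buffer. Enzyme was pre-incubated with compound for 15 min at room temperature. Rate was taken from the 30-min fluorescence change (525/598 nm).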
mIDH1 inhibitor = inhibitors of human mutant IDH1 R132H; IDH1-R132H enzyme, NADPH consumption, diaphorase/resazurin fluorescence; Potency, µM (titrated, usually from 76.6 µM), inactives show at the top dose activity change, negative = inhibition, most hits filed as inhibitors; 390,000 tested, 0.093% active; AID 602179; note: nearly all actives have a fitted effect of over 65% in size
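IDH1-R132H (0.5 ug/mL dispensed) in pH 7.5 Tris buffer was preincubated 30 min with compound, then given a substrate mix of 0.016 mM NADPH and 2 mM alpha-KG for 80 min at room temperature; remaining NADPH was read by diaphorase/resazurin fluorescence.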
VDR inhibitor = inhibitors of human vitamin D receptor; P11473; VDR-SRC2-3 peptide fluorescence polarization, 2 h; Potency, µM, without a hit: max response, negative = inhibition, most hits filed as inhibitors; 400,000 tested, 0.93% active
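After 23 nl compound addition and a short centrifugation, plates sat for 2 hours at ambient temperature; polarization of fluorescence then indicated loss of VDR binding to peptide SRC2-3.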
rTrxR1 inhibitor = rat TrxR1 inhibition; O89049; recombinant rTrxR1, NADPH fluorescence consumption, selenite substrate; Potency, µM (highest dose often 114 µM), inactives show at the top dose activity change, negative = inhibition, hits mostly inhibitors; 390,000 tested, 1% active; AID 588453; note: nearly all actives have a fitted effect of over 65% in size
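Rat TrxR1 (90 nM in the dispensed reagent) was pre-reduced with 400 uM NADPH for 5 min at room temperature, then incubated with compound for 15 min. After 400 uM selenite was added, NADPH fluorescence (Ex 340/Em 450 nm) was followed for 8 min.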
PLK1 PBD inh = PLK1 (human) polo-box domain binding inhibition. P53350. Plk1 PBD binding of FITC phosphopeptide, fluorescence polarization. Potency, µM, for inactives: max response, negative = inhibition, usual class: inhibitors. 360,000 tested, 2.8% active. AID 720504; note: series mostly up to about 57 µM; nearly all actives have a fitted effect of over 65% in size
Target sequence (P53350 whole entry, looked up, the tested form may be a part): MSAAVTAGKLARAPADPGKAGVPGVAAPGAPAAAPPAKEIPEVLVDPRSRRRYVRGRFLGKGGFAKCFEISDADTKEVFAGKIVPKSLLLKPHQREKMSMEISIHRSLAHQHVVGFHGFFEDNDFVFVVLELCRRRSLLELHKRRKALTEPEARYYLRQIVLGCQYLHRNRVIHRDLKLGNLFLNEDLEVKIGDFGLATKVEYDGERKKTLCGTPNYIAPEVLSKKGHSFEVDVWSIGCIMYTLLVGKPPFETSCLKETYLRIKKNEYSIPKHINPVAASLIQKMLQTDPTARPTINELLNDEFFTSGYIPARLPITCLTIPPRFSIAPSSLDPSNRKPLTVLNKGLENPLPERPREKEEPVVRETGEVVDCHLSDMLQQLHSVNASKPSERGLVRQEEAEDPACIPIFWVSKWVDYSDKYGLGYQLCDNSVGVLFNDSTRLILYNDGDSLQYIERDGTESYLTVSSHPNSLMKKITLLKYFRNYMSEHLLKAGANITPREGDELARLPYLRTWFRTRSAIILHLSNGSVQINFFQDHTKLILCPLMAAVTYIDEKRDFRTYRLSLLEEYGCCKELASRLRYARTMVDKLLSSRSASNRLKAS
Starred values were filed as active, the others as inactive; ? = inconclusive; nt = no result given; [ ] = dose if it differs, or a comment. Calls come from the whole dose curve; as a rule, active = well fitted curve in the direction sought with a large enough effect; inconclusive = small, poorly fitted or top-dose-only effect, or another doubt; inactive = no such curve, though single readings can be large; an effect the other way counts as inactive or inconclusive. Unless noted, % is set by controls: 0 for no effect and ±100 for the full control effect; potency is the fitted concentration of half-maximal effect.

SMILES	TrxR1 substrate	Sfp inh	mIDH1 inhibitor	VDR inhibitor	rTrxR1 inhibitor	PLK1 PBD inh
CCCN(CCC)C(=O)CC(c1ccccc1)c1ccco1 (stereo not drawn)	-2%[57.1 µM]	45µM*	8%	-12%	-5%[57.1 µM]	-12%
COCCN1CCC(CNCc2cn(-c3cc(C)ccc3C)nc2-c2ccccc2)C1 (stereo not drawn)	0%	50µM*	4%	-13%	-2%	-7%
CCN(CC)S(=O)(=O)c1ccc2c(c1)c(=O)c(C(=O)N1CCN(c3cc(Cl)ccc3C)CC1)cn2C	-8%	nt	6%	-16%	-1%	nt
CCOc1ccc(C(=O)CC(Sc2ccc(C)cc2)C(=O)O)cc1 (stereo not drawn)	-10%[57.1 µM]	35µM*	11%	?	22%[57.1 µM]	?
COc1cccc(C(=O)Nc2nnc(C(C)C)s2)c1	-13%	15%	26%	2%	-11%	-11%
CCC1(c2ccc(Cl)cc2)NC(=S)N(c2ccc(C)cc2)N1 (stereo not drawn)	-11%	?	2%	79µM*	?	-11%
O=C(NNC(=O)c1cccs1)c1ccco1	3%[57.1 µM]	89µM*	-2%	-2%	14%[57.1 µM]	-3%
CCN(CC)c1ccc(C(=C2C=CC(=[N+](CC)Cc3cccc(S(=O)(=O)[O-])c3)C=C2)c2ccc(N(CC)Cc3cccc(S(=O)(=O)O)c3)cc2)cc1	nt	?	nt	13µM*	nt	nt
CC(=O)Nc1ccc(C(=O)Nc2nc(-c3cccnc3)cs2)cc1	-7%	?	21%	?	4%[57.1 µM]	13µM*
N#CSCC(=O)c1cccc2ccccc12	-13%	-23%	-11%	?	?	11µM*
COc1ccccc1N1C(=O)C(Cl)=C(Nc2ccccc2O)C1=O	11%[57.1 µM]	40µM*	1%	?	-71%	6.7µM*
Cc1ccc(Sc2ccccc2CN(C)C)c(N)c1	nt	?	nt	1%	nt	nt
O=c1c2cn(Cc3ccc(F)cc3)c3ccc(F)cc3c-2nn1Cc1ccc(F)cc1	1%[57.1 µM]	10%	1%	0%	11%[57.1 µM]	6%
CCOc1ccc(-c2cn3c(n2)sc2cc(C(=O)NCCC4=CCCCC4)ccc23)cc1	1%	nt	0%	0%	-3%	nt
COc1ccc2cc3cc(C(=O)NCCC(C)C)oc3nc2c1	60%[57.1 µM]	10%	5%	-6%	23%[57.1 µM]	2%
COCCNc1ncnc2ccc(-c3ccoc3)cc12	nt	1%	nt	40µM*	nt	nt
Cc1cccc(N2CCN(C(=O)c3nn(C)c4c3CSc3ccccc3-4)CC2C)c1 (stereo not drawn)	2%	nt	0%	19%	18%	nt
CCCC[C@H](NC(C)=O)C(=O)N[C@@H](CCC(=O)O)C(=O)N[C@@H](Cc1cnc[nH]1)C(=O)N[C@H](Cc1ccccc1)C(=O)N[C@@H](CCCN=C(N)N)C(=O)N[C@H](Cc1c[nH]c2ccccc12)C(=O)NCC(N)=O	nt	34%	nt	17%	nt	nt
CC(C)C[C@H](NC(=O)[C@H](CCCCN)NC(=O)CNC(=O)[C@H](CC(C)C)NC(=O)[C@@H](N)C(C)C)C(=O)N[C@@H](CO)C(=O)N[C@@H](CCC(N)=O)C(=O)N[C@@H](CCC(=O)O)C(=O)N[C@@H](CC(C)C)C(=O)N[C@@H](Cc1cnc[nH]1)C(=O)N[C@@H](CCCCN)C(=O)N[C@@H](CC(C)C)C(=O)N[C@@H](CCC(N)=O)C(=O)N[C@H](C(=O)N[C@@H](Cc1ccc(O)cc1)C(=O)N1CCC[C@H]1C(=O)N[C@@H](CCCNC(=N)N)C(=O)N[C@H](C(=O)N[C@@H](CC(N)=O)C(=O)N[C@H](C(=O)NCC(=O)N[C@@H](CO)C(=O)NCC(=O)N[C@H](C(=O)N1CCC[C@H]1C(N)=O)[C@@H](C)O)[C@@H](C)O)[C@@H](C)O)[C@@H](C)O	nt	1%	nt	7%	nt	nt
COc1cc(/C=C2\C(=N)N3N=CSC3=NC2=O)ccc1OS(=O)(=O)c1ccccc1	-7%	7%	0%	79µM*	-16%	?
CC[C@H](C)[C@H](NC(=O)[C@H](Cc1ccc(O)cc1)NC(=O)[C@@H]1CCCN1C(=O)[C@H](CCCCN)NC(=O)[C@@H](N)CCCCN)C(=O)N[C@@H](CC(C)C)C(=O)O	nt	-6%	nt	-9%	nt	nt
O=C(N/N=C/C=C/c1ccco1)c1cccc([N+](=O)[O-])c1	-6%	-21%	2%	-2%	?	-5%
O=C1c2ccccc2-c2c1cccc2C(=O)N1CCN(C(=O)c2ccco2)CC1	9%	?	0%	-20%	32µM*	-28%
CCOC(=O)c1cc(CC)sc1NC(=O)c1cccc(N2C(=O)CCC2=O)c1	-9%	-16%	0%	-23%	-13%	-1%
O=c1c(C(c2ccc(F)cc2)c2c(O)nc3n(c2=O)CCCS3)c(O)nc2n1CCCS2	-4%	3%	1%	-25%	14µM*	?
N#Cc1ccc(/C=C2/C=Cc3ccccc32)cc1	7%	nt	nt	nt	29%	nt
CC(C)C[C@@H](CC(=O)N[C@H](CC(=O)N[C@@H]1CCNC[C@H]1C(=O)N[C@H](CC(=O)N[C@@H](CCC(=O)O)CC(=O)O)Cc1c[nH]c2ccccc12)C(C)C)NC(=O)[C@@H]1CCCC[C@H]1N	nt	-1%	nt	-15%	nt	nt

Source: PubChem
